Measured values as given in PubChem BioAssay (Tox21).
Records with an inconclusive call do not appear. Activity calls are given as the source filed them. Unless noted, calls follow the shape of the dose curve; as a rule, active = well fitted curve in the direction sought with a large enough effect in the repeat runs; inconclusive = weak or mixed curves; inactive = no such curve, though single readings can be large; an effect the other way counts as inactive or inconclusive.

What was measured:
[1] = A CellTox Green Cytotoxicity Assay to monitor cytotoxicity in HepG2 cells - 16 hour (AID 1224876); also: nearly all actives have a fitted effect of over 45% in size
Procedure, shortened: (§1)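 First, HepG2 cells (600/well) mixed with reagent were plated; second, after 5 h at 37 C they received compounds via pintool; third, fluorescence was measured at 0 h through 40 h at 8 h intervals.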

[2] = qHTS RealTime-Glo MT Cell Viability Assay in HepG2 cells - 32 hour (AID 1224877); also: nearly all actives have a fitted effect of over 55% in size
Procedure, shortened: (§2)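 Cell number in HepG2 cultures estimated from NanoLuc luminescence generated by metabolic reduction of a prosubstrate by living cells. The homogeneous, nonlytic format allowed repeated reads at 0, 8, 16, 24, 32 and 40 h of compound exposure.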

[3] = A CellTox Green Cytotoxicity Assay to monitor cytotoxicity in HepG2 cells - 24 hour (AID 1224878); also: nearly all actives have a fitted effect of over 45% in size
Procedure, shortened: as §1

[4] = A CellTox Green Cytotoxicity Assay to monitor cytotoxicity in HepG2 cells - 40 hour (AID 1224879); also: nearly all actives have a fitted effect of over 40% in size
Procedure, shortened: as §1

[5] = qHTS RealTime-Glo MT Cell Viability Assay in HEK293 cells - 0 hour (AID 1224880); also: top concentration of the series differs between compounds; nearly all actives have a fitted effect of over 45% in size
Procedure, shortened: (§3)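 600 HEK293 cells per well, dispensed already mixed with RealTime-Glo MT reagents. Compound dosing came 5 h later. The same wells were read for luminescence at 0, 8, 16, 24, 32 and 40 h of exposure at 37 C.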

[6] = A CellTox Green Cytotoxicity Assay to monitor cytotoxicity in HEK293 cells - 32 hour (AID 1224881); also: nearly all actives have a fitted effect of over 40% in size
Procedure, shortened: (§4)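 Dead-cell fluorescence measured kinetically: asymmetric cyanine dye, HEK293, 600 cells/well, 5 h settle, 23 nL cpd/DMSO, 37 C, reads 0–40 h every 8 h.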

[7] = A CellTox Green Cytotoxicity Assay to monitor cytotoxicity in HepG2 cells - 0 hour (AID 1224882); also: nearly all actives have a fitted effect of over 35% in size
Procedure, shortened: as §1

[8] = A CellTox Green Cytotoxicity Assay to monitor cytotoxicity in HepG2 cells - 32 hour (AID 1224883); also: nearly all actives have a fitted effect of over 50% in size
Procedure, shortened: as §1

[9] = A CellTox Green Cytotoxicity Assay to monitor cytotoxicity in HEK293 cells - 8 hour (AID 1224884); also: nearly all actives have a fitted effect of over 35% in size
Procedure, shortened: as §4

[10] = qHTS RealTime-Glo MT Cell Viability Assay in HepG2 cells - 16 hour (AID 1224885); also: nearly all actives have a fitted effect of over 50% in size
Procedure, shortened: as §2

[11] = qHTS RealTime-Glo MT Cell Viability Assay in HEK293 cells - 24 hour (AID 1224886); also: top concentration of the series differs between compounds; nearly all actives have a fitted effect of over 50% in size
Procedure, shortened: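 Homogeneous bioluminescent viability format in HEK293 cells (600 cells/well). Following 5 h at 37 C/5% CO2, 23 nL compound was pintooled; the signal was measured repeatedly during 40 h incubation.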

[12] = qHTS RealTime-Glo MT Cell Viability Assay in HEK293 cells - 8 hour (AID 1224887); also: top concentration of the series differs between compounds; nearly all actives have a fitted effect of over 50% in size
Procedure, shortened: as §3

[13] = A CellTox Green Cytotoxicity Assay to monitor cytotoxicity in HEK293 cells - 16 hour (AID 1224888); also: nearly all actives have a fitted effect of over 35% in size
Procedure, shortened: as §4

[14] = qHTS RealTime-Glo MT Cell Viability Assay in HepG2 cells - 0 hour (AID 1224889); also: nearly all actives have a fitted effect of over 50% in size
Procedure, shortened: as §2

[15] = A CellTox Green Cytotoxicity Assay to monitor cytotoxicity in HepG2 cells - 8 hour (AID 1224890); also: nearly all actives have a fitted effect of over 45% in size
Procedure, shortened: as §1

[16] = qHTS assay to identify small molecule antagonists of the estrogen receptor alpha (ER-alpha) signaling pathway using the BG1 cell line in the presence of 0.1 nM 17-beta-estradiol - cell viability counter screen (AID 1259241); also: nearly all actives have a fitted effect of over 40% in size
Procedure, shortened: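 VM7Luc4E2 cells (endogenous full-length ER-alpha, 4xERE-luciferase), cultured 5 days in charcoal-stripped serum, exposed to compounds with 0.1 nM 17beta-estradiol (final) for 22 hr at 37C. Viability read in same wells as live-cell protease fluorescence after 30 min.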

[17] = qHTS assay to identify small molecule antagonists of the androgen receptor (AR) signaling pathway using the MDA cell line in the presence of 0.5 nM R1881 - cell viability counter screen (AID 1259242); also: nearly all actives have a fitted effect of over 45% in size
Procedure, shortened: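 qHTS format. MDA-kb2 (MMTV-luc, AR/GR responsive) + cpd + 0.5 nM R1881 final, 16 hr 37C/0% CO2 → CellTiter-Fluor 30 min → fluorescence intensity.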

[18] = molecular target: Estrogen receptor (Homo sapiens) (UniProt P03372); assay: qHTS assay to identify small molecule antagonists of the estrogen receptor alpha (ER-alpha) signaling pathway using the BG1 cell line in the presence of 0.1 nM 17-beta-estradiol (AID 1259244); also: nearly all actives have a fitted effect of over 50% in size
Chain of Estrogen receptor (Homo sapiens) (P03372 whole entry, looked up): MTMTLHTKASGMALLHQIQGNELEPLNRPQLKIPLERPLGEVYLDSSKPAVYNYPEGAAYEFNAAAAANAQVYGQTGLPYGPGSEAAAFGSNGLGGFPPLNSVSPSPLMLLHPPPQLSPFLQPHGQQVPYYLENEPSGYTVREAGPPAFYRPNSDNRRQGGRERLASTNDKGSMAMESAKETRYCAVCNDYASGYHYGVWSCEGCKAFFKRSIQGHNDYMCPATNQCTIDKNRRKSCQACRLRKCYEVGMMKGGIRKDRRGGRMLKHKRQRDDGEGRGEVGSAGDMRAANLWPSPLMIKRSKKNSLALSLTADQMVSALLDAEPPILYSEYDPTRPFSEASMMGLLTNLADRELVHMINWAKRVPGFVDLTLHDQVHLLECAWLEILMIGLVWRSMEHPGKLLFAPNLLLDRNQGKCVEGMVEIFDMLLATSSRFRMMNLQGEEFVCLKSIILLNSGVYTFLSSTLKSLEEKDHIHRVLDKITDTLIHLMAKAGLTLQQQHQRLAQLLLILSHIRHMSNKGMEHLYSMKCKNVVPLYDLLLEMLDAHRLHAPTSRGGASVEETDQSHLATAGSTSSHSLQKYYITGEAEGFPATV
Procedure, shortened: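 Reporter is a stably transfected luciferase under four estrogen responsive elements in VM7Luc4E2 cells expressing native full-length ER-alpha; inhibition of 0.1 nM (final) 17beta-estradiol-driven signal over 22 h is read by luminescence.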

[19] = qHTS assay to identify small molecule phospholipidosis (PLD) inducers (AID 1259344; active = well fitted curve in the direction sought with a large enough effect; an effect the other way counts as inactive or inconclusive)
Procedure, shortened: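 Accumulated phospholipid, stained red by LipidTOX during 24 h compound treatment of HepG2 cells at 37 C, is quantified from images as pit number and intensity, normalised per cell using Hoechst-stained nuclei.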

[20] = molecular target: Androgen receptor (Homo sapiens) (UniProt P10275); assay: qHTS assay to identify small molecule antagonists of the androgen receptor (AR) signaling pathway using the MDA cell line in the presence of 0.5 nM R1881 (AID 1259243); also: nearly all actives have a fitted effect of over 50% in size
Chain of Androgen receptor (Homo sapiens) (P10275 whole entry, looked up): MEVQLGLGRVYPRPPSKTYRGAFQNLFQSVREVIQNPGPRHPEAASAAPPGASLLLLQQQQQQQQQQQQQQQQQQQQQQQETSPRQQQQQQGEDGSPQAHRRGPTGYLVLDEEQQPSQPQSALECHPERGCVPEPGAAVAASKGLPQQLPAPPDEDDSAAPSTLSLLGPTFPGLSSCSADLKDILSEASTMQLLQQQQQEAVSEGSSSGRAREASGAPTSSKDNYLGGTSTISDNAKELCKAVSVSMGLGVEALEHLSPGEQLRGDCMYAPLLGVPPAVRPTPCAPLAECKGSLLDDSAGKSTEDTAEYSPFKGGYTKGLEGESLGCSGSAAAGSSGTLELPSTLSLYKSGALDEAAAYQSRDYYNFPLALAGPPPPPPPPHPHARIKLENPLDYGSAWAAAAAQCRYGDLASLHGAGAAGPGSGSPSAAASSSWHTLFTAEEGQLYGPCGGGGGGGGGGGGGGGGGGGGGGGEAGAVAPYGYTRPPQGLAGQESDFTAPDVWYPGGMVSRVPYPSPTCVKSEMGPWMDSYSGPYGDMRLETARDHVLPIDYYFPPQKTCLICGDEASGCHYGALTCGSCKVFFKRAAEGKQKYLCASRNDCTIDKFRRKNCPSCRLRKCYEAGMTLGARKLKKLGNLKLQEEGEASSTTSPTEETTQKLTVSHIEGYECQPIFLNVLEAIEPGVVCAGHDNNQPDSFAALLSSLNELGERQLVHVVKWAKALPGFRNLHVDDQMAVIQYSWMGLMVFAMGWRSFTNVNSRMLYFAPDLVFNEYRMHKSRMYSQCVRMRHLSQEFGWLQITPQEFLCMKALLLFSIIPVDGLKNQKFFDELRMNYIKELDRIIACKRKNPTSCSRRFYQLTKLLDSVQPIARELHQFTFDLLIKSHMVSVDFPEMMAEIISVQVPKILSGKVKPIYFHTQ
Procedure, shortened: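 Antagonist mode quantitative HTS in MDA-kb2 MMTV-luciferase cells, agonist R1881 at 0.5 nM final, 16 hr exposure at 37C and 0% CO2, luminescent detection.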
% is scaled to controls: 0 for no effect and ±100 for the full control effect.

NC(=O)NNC(N)=O
inactive: Potency [1] | outcome [2] | Potency [3] | Potency [4] | outcome [5] | Potency [6] | Potency [7] | Potency [8] | Potency [9] | outcome [10] | Potency [11] | Potency [12] | Potency [13] | Potency [14] | Potency [15] | Potency [16] | Potency [17] | Potency [18]

Cc1nc(C)nc(N2C[C@@H](C)N(c3ccnc([C@@H](C)O)n3)[C@@H](C)C2)n1
inactive: Potency [1] | outcome [2] | Potency [3] | Potency [4] | outcome [5] | Potency [6] | Potency [7] | Potency [8] | Potency [9] | outcome [10] | Potency [11] | Potency [12] | Potency [13] | Potency [14] | Potency [15] | Potency [16] | Potency [17] | Potency [18]

CC(C)C(=O)Nc1cccc(C(F)(F)F)c1
inactive: Potency [1] | outcome [2] | Potency [3] | Potency [4] | outcome [5] | Potency [6] | Potency [7] | Potency [8] | Potency [9] | outcome [10] | Potency [11] | Potency [12] | Potency [13] | Potency [14] | Potency [15] | Potency [16] | Potency [17] | Potency [18]

Nc1ccc(C(=O)OCC(O)CO)cc1 (stereo unspecified)
inactive: Potency [1] | outcome [2] | Potency [3] | Potency [4] | outcome [5] | Potency [6] | Potency [7] | Potency [8] | Potency [9] | outcome [10] | Potency [11] | Potency [12] | Potency [13] | Potency [14] | Potency [16] | Potency [17] | Potency [18]

CN[C@@H]1[C@@H](O)[C@@H](O[C@@H]2[C@H](O)[C@H](O[C@H]3OC(CN)=CC[C@H]3N)[C@@H](N)C[C@H]2N)OCC1(C)O (stereo partly specified)
inactive: Potency [1] | outcome [2] | Potency [3] | Potency [4] | outcome [5] | Potency [6] | Potency [7] | Potency [8] | Potency [9] | outcome [10] | Potency [11] | Potency [12] | Potency [13] | Potency [14] | Potency [15] | outcome [19]

C=CC(C)(O)CC/C=C(\C)CC (stereo unspecified)
inactive: Potency [1] | outcome [2] | Potency [3] | Potency [4] | outcome [5] | Potency [6] | Potency [7] | Potency [8] | Potency [9] | outcome [10] | Potency [11] | Potency [12] | Potency [13] | Potency [14] | Potency [15] | Potency [17] | Potency [18]

CC(C)CCC(=O)CCC(C)C
inactive: Potency [1] | outcome [2] | Potency [3] | Potency [4] | outcome [5] | Potency [6] | Potency [7] | Potency [8] | Potency [9] | outcome [10] | Potency [11] | Potency [12] | Potency [13] | Potency [14] | Potency [17] | Potency [18]

CN(C)CCCNCCC#N
inactive: Potency [1] | outcome [2] | Potency [3] | Potency [4] | outcome [5] | Potency [6] | Potency [7] | Potency [8] | Potency [9] | outcome [10] | Potency [11] | Potency [12] | Potency [13] | Potency [14] | Potency [15] | Potency [17]

CC(C)SCc1ccco1
inactive: Potency [1] | outcome [2] | Potency [3] | Potency [4] | outcome [5] | Potency [6] | Potency [7] | Potency [8] | Potency [9] | outcome [10] | Potency [11] | Potency [12] | Potency [13] | Potency [14] | Potency [15] | Potency [17] | Potency [18]

O=c1cc(O)c(Cl)c[nH]1
inactive: Potency [1] | outcome [2] | Potency [3] | Potency [4] | outcome [5] | Potency [6] | Potency [7] | Potency [8] | Potency [9] | outcome [10] | Potency [11] | Potency [12] | Potency [13] | Potency [14] | Potency [15] | Potency [16] | outcome [19]

COc1cccc2sc(N)nc12
inactive: Potency [1] | outcome [2] | Potency [3] | Potency [4] | outcome [5] | Potency [6] | Potency [7] | Potency [8] | Potency [9] | outcome [10] | Potency [11] | Potency [12] | Potency [13] | Potency [14] | Potency [16] | Potency [17] | outcome [20] | Potency [18]

O=C(Nc1cccc(C2=NCCN2)c1)Nc1cccc(C2=NCCN2)c1
inactive: cytotoxicity increase [1] -11.3% [at 15.8 µM] | activity change, negative = cytotoxic [2] 2.71% [at 15.8 µM] | cytotoxicity [3] -8.34% [at 15.8 µM] | cytotoxicity increase [4] -7.03% [at 15.8 µM] | activity change, negative = cytotoxicity [5] -5.15% [at 15.8 µM] | cytotoxicity increase [6] -2.02% [at 15.8 µM] | cytotoxicity [7] -0.131% [at 15.8 µM] | cytotoxicity increase [8] -8.68% [at 15.8 µM] | cytotoxicity increase [9] -6.06% [at 15.8 µM] | activity change, negative = cytotoxic [10] 0.713% [at 15.8 µM] | activity change, negative = cytotoxicity [11] -1.62% [at 15.8 µM] | activity change, negative = cytotoxicity [12] -0.375% [at 15.8 µM] | activity change [13] -6.11% [at 15.8 µM, active compounds read high] | activity change, negative = cytotoxicity [14] -1.91% [at 15.8 µM] | activity change, negative = cytotoxicity [16] -3.18% [at 19 µM] | viability change, negative = cytotoxic [17] -0.888% [at 19 µM] | activity change, negative = inhibition [18] -4.15% [at 19 µM] | outcome [19]

CCOC(=O)CCc1ccccc1
inactive: Potency [1] | outcome [2] | Potency [3] | Potency [4] | outcome [5] | Potency [6] | Potency [7] | Potency [8] | Potency [9] | outcome [10] | Potency [11] | Potency [12] | Potency [13] | Potency [14] | Potency [16] | Potency [17]

CCCOC(=O)CCCCC(=O)OCCC
inactive: Potency [1] | outcome [2] | Potency [3] | Potency [4] | outcome [5] | Potency [6] | Potency [7] | Potency [8] | Potency [9] | outcome [10] | Potency [11] | Potency [12] | Potency [13] | Potency [14] | Potency [16] | Potency [17] | Potency [18]

CCN(CC)C(=O)C1CN2CCc3cc(OC)c(OC)cc3C2CC1OC(C)=O (stereo unspecified)
inactive: Potency [1] | outcome [2] | Potency [3] | Potency [4] | outcome [5] | Potency [6] | Potency [7] | Potency [8] | Potency [9] | outcome [10] | Potency [11] | Potency [12] | Potency [13] | Potency [14] | Potency [17] | outcome [20] | Potency [18]
